This passage reports Potency results from PubChem BioAssay AID493169 (National Center for Advancing Translational Sciences (NCATS), 2011).

Each structure is given as a SMILES string. Inconclusive results are not listed. A call without a number means that no potency is given here. Calls of active or inactive are those of the source. Calls follow the shape of the dose curve; as a rule, active = well fitted inhibition curve with a large enough effect; inconclusive = small, poorly fitted or top-dose-only effect; inactive = flat fitted curve, though single readings scatter.
Potency is read from the fitted curve at half-maximal effect.

The nature of this assay: CHOP2 Reporter Counterscreen Assay for Inhibitors of Ubiquitin-specific Protease USP2a.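 Also: activated enterokinase alone at 50 pM in a cell-free format rather than USP2a or CHOP2; nearly all actives have a fitted effect of over 55% in size.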 To be noted: purified enterokinase, fluorogenic substrate, 485/531 nm; series mostly up to 38.3 µM. An excerpt: NIH Molecular Libraries Probe Centers Network [MLPCN] NIH Chemical Genomics Center [NCGC] MLPCN Grant: XO1-MH079852-01 PI Name: Nicholson, Ben. Progenra Inc, Malvern, PA NCGC Assay Overview: Homeostasis of cellular proteins is maintained through a combination of synthesis and degradation. The pathway that accounts for the majority of protein degradation is the ubiquitin-proteasomal pathway. Ubiquitin (Ub) is highly conserved in all cells and the generation of a multi-Ub chain typically targets proteins for degradation by the proteasome. However, ubiquitination is highly reversible and dynamic. Deubiquitination, the reverse process, is catalyzed through the action of enzymes referred to as isopeptidases or deubiquitinating enzymes (DUBs). This group of enzymes is collectively responsible for maintaining adequate pools of free ubiquitin and regulating the ubiquitination status of cellular proteins. The class of DUBs referred to as the ubiquitin-specific proteases (USP) family functions endoproteolytically to cleave Ub chains from a wide range of protein substrates. USP2a deubiquitinates fatty acid synthase (FASN) which has recently been identified as an emerging oncology target. To identify inhibitors of USP2a a cell-free assay was employed. This assay is a counterscreen against the reporter enzyme used to measure USP2a activity in the primary qHTS assay. The reporter enzyme is a protease (enterokinase, EK; EC 3.4.21.9), which is activated when a Ub sequence is cleaved by USP2a. The counterscreen assay is performed in the same buffer and conditions as the primary USP2a coupled assay but uses fully activated EK alone. The assay gives a fluorescent read-out at excitation/emission wavelengths of 485/531. The assay was provided by Progenra, Inc. and has been licensed for sale by LifeSensors, Inc.
NCGC Assay Protocol: The assay buffer, prepared fresh at the day of the assay, contains 20mM Tris-HCl pH 8.0, 2mM CaCl2, 2mM beta-Mercaptoethanol, 0.05% CHAPS. 3uL of 100 pM EK (50 pM final) was dispensed into a medium-binding black solid Kalypsys 1,536 well plate using the Kalypsys dispenser. The assay plate was then pinned with 23nL compounds in DMSO with the Kalypsys pintool in columns 5-48 (0.3% final DMSO concentration). The negative control was buffer/DMSO only in column 3. The assay plate is incubated at RT for 30min. Subsequently, 3uL of reporter substrate (25nM final) were dispensed into the plate using the Kalypsys dispenser. Plates were read after 10 min at RT on a ViewLux (Perkin Elmer) plate reader using the following wavelengths: Ex 485nm /Em 531nm. Data were normalized to the AC100 inhibition (buffer alone). Concentration-response curves were fitted to the normalized data and the concentration-response curves were then classified based on curve quality (r2), response magnitude and degree of measured activity. The time zero reading was used to flag fluorescence artifacts.
In general terms: A counterscreen serves to expose hits that act by an unwanted route or on another target.
Take `COc1ccc(NC(=O)c2c(C)nn(Cc3ccccc3Cl)c2Cl)cc1Cl`: the Potency result is “inactive”.

On to `FC(F)(F)c1ccc2c(c1)N(CCCN1CCN(CCCl)CC1)c1ccccc1S2`, for which the Potency result was “inactive”.

In the case of `CCCC1=C(C(=O)OCC)C2(C(=O)Nc3ccc(C)cc32)C(C#N)=C(N)O1` (centres undefined), the Potency entry was “inactive”.

On to `O=C(COc1ccc(S(=O)(=O)N2CCOCC2)cc1)N1CCN(Cc2ccc3c(c2)OCO3)CC1`, for which the Potency result was “inactive”.

On to `O=C(O)c1cccc2c1NC(C(=O)O)C1CC(Sc3ccccc3[N+](=O)[O-])C(Cl)C21` (centres undefined), for which the Potency is 10 µM (active).

In the case of `OC(c1ccncc1)(c1ccc(F)cc1)c1ccc(F)cc1`, the Potency entry is “inactive”.

With `O=c1[nH]c(=S)n(Cc2ccco2)c(O)c1C=NCc1cccs1`, the Potency was 8.91 µM (active).

For the compound `O=c1[nH]c(=O)n(Cc2ccc(F)cc2)c(O)c1C=NCCCn1ccnc1`, the Potency result was “inactive”.

On to `Nc1ccc(S(=O)(=O)N2CCCCC2c2cccnc2)cc1` (centres undefined), for which the Potency result was “inactive”.

Take `COc1ccc(S(=O)(=O)Cc2ccc(C(=O)N3CCC4(CC3)OCCO4)o2)cc1`: the Potency entry was “inactive”.

In the case of `CC(=Nc1ccc2c(c1)CCC2)c1c(O)n(C)c(=O)n(C)c1=O`, the Potency result is “inactive”.

Turning to `Cc1nn(Cc2ccc(Cl)cc2Cl)c(Cl)c1C(=O)Nc1ccc(OC(F)F)cc1`, the Potency result was “inactive”.

Regarding `O=C1NC(=S)N(c2ccccc2)C(=O)/C1=C/c1ccco1`, the Potency is 3.55 µM (active).

For the compound `O=C1CC(=O)N(Cc2ccccc2)C(=O)N1CCCCCCN1C(=O)CC(=O)N(Cc2ccccc2)C1=O`, the Potency entry is “inactive”.

Take `O=C1NC(=O)N(Cc2ccco2)C(=O)/C1=C/C=C/c1ccco1`: the Potency is 8.91 µM (active).

For `CC(C)N1C(=O)/C(=C/C=C/c2ccco2)C(=O)N(Cc2ccco2)C1=O`, the Potency is 7.94 µM (active).

Take `NC(N)=N/N=C/c1ccc(N(c2ccccc2)c2ccccc2)cc1`: the Potency was 8.91 µM (active).

As to `Clc1ccc(C(c2ccc(Cl)cc2)n2cc[n+](CC(OCc3ccc(Cl)cc3Cl)c3ccc(Cl)cc3Cl)c2)cc1` (centres undefined), the Potency is 3.16 µM (active).

Regarding `O=C1NC(=O)[C@]2(Cc3ccccc3N3CCN(c4ccccc4)CC32)C(=O)N1Cc1ccccc1` (some centres undefined), the Potency is 10 µM (active).
